This passage reports inhibition results from ChEMBL document CHEMBL3433997, “St. Jude Leishmania screening dataset” (2016).

As a reminder, the inhibition is the drop in the measured response relative to a control, in per cent.

What all share (format): functional
For assay [1], the target named is Solute carrier family 2, facilitated glucose transporter member 1 (Homo sapiens) (UniProt P11166). As to the kind of experiment: ST_JUDE_LEISH: Cytotoxicity at 2uM final concentration against transgenic Leishmania Mexicana promastigotes LmGLUT1 that are glucose transport deficient and complemented with the human glucose transporter GLUT1. Activity is measured by DNA content using SYBR green in vitro.

The target of assay [2] is Hexose transporter 1 (Plasmodium falciparum) (UniProt O97467). As to the kind of experiment: ST_JUDE_LEISH: Cytotoxicity at 2uM final concentration against transgenic Leishmania Mexicana promastigotes LmPfHT that are glucose transport deficient and complemented with the Plasmodium falciparum hexose transporter. Activity is measured by DNA content using SYBR green in vitro.

Assay [3] deals with Glucose transporter (Leishmania mexicana) (UniProt O61059). As to the kind of experiment: ST_JUDE_LEISH: Cytotoxicity at 2uM final concentration against transgenic Leishmania Mexicana promastigotes LmGT2 that are glucose transport deficient and complemented with the L. Mexicana glucose transporter 2. Activity is measured by DNA content using SYBR green in vitro.

Sequence of Solute carrier family 2, facilitated glucose transporter member 1 (Homo sapiens) (P11166 whole entry): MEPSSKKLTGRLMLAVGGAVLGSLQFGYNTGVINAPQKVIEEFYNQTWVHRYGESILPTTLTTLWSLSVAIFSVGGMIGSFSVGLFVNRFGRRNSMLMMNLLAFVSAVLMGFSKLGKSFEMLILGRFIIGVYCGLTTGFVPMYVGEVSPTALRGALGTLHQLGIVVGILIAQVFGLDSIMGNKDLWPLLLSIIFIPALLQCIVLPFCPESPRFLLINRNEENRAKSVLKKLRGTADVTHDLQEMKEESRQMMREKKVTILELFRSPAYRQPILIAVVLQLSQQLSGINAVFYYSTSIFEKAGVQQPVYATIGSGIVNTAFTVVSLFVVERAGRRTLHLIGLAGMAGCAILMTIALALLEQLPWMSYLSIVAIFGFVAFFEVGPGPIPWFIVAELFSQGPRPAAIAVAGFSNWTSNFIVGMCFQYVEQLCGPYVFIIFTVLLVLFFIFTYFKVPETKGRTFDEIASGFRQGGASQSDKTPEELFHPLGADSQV

For `CS(=O)(=O)CCNCc1nc(-c2ccc3ncnc(Nc4ccc(OCc5ccccc5)c(Cl)c4)c3c2)cs1`, the inhibition was 4.21% in assay [1], 3.42% in assay [2] and 2.9% in assay [3].

Take `Cc1cc(Nc2ccc(Cl)cc2)n2nc(C(F)(F)F)nc2n1`: the inhibition worked out at 0.02% in assay [1], 0.17% in assay [2] and 0.13% in assay [3].

Regarding `O=C(Nc1ccc(-c2nc3ccccc3[nH]2)cc1)C1CCN(Cc2ccc(F)cc2)CC1`, the inhibition in assay [1] was found to be 41.4%; in assay [2], 44.9%; in assay [3], 30.5%.

On to `CC(C)(CNC(=O)/C=C/c1ccc(C(F)(F)F)cc1)CNc1cc(=O)c2ccccc2[nH]1`, for which the inhibition was 1.07% in assay [1], -1.76% in assay [2] and 1.66% in assay [3].

As to `CCN(C(=O)CSc1cc(C)c2cc(C)cc(C)c2n1)C1CCS(=O)(=O)C1` (stereo unspecified), the inhibition was 0.63% in assay [1], 0.78% in assay [2] and -0.42% in assay [3].

As for `O=C(NCCCCN1CCC(c2ccc3c(c2OCC(O)c2ccc(Cl)cc2)CCCC3)CC1)c1ccc(-c2ccc(C(F)(F)F)cc2)cc1` (stereo unspecified), the inhibition came out at 0.65% in assay [1], 1.49% in assay [2] and 0.85% in assay [3].

As for `COc1cccc(Nc2nc(C)cc(NCc3ccc(-c4c(C)noc4C)cc3)n2)c1`, the inhibition in assay [1] is 14.8%; in assay [2] it was 13.4%; in assay [3], 3.73%.

As for `COC(=O)c1ccc(-c2ccc(C(=O)NCC3CCN(c4nc(N)c5cc(OC)c(OC)cc5n4)CC3)cc2)cc1`, the values for the inhibition in assay [1], in assay [2] and in assay [3] were 4.1%, 4.23% and 2.11%, respectively.

Regarding `Cc1nc(-c2ccc3c(c2)CCN(CCC2CCC(NC(=O)c4cc5cccc(Cl)c5[nH]4)CC2)CC3)no1` (stereo unspecified), the figures for the inhibition in assay [1], in assay [2] and in assay [3] were 0.58%, 7.07% and 6.97%, respectively.

Regarding `CN1CCN(c2ccnc3ccc(NC(=O)Nc4ccc5ccccc5c4)cc23)CC1`, the inhibition stood at 2.79% in assay [1], 1.63% in assay [2] and 2.8% in assay [3].

Regarding `CC(C)(C)C1CCC(C(=O)c2ccc3ccccc3c2O)CC1` (stereo unspecified), the inhibition is 1.28% in assay [1], -0.87% in assay [2] and 0.57% in assay [3].

Take `O=S(=O)(Nc1cccc(CCN2CCC(N3CCCCC3)CC2)c1)c1ccc2c(c1)OCCO2`: the inhibition turned out to be 1.3% in assay [1], 4.23% in assay [2] and 8.66% in assay [3].

Turning to `Cc1cccc(NC(c2cccs2)c2c(NC(=O)c3ccccc3)sc(C)c2C)n1` (stereo unspecified), the inhibition in assay [1] was 6.21%; in assay [2], 3.93%; in assay [3] it was 2.13%.

`CCCCCOc1ccc(C=NNc2nc(O)cc(-c3ccccc3)n2)cc1`: the inhibition stood at 2.62% in assay [1], 2.5% in assay [2] and 1.79% in assay [3].

In the case of `O=C(NCCSCc1c(F)cccc1Cl)c1cnc2c(c1)nc(-c1c[nH]c(-c3ccccc3)n1)n2CCc1c[nH]cn1`, the figures for the inhibition in assay [1], in assay [2] and in assay [3] were 2.77%, 2.22% and 0.97%, respectively.

In the case of `CC(C)c1ccc(CN2CCC(CNC(=O)c3cc(-c4ccccc4F)cs3)C2)cc1` (stereo unspecified), the results for the inhibition in assay [1], in assay [2] and in assay [3] were 4.5%, 4.88% and 8.4%, respectively.

As to `CC(C)(NCc1ccc(OC(F)(F)F)cc1)c1nc(-c2ccc(Cl)c(O)c2)c(-c2ccncc2)[nH]1`, the inhibition in assay [1] was -0.58%; in assay [2], -0.36%; in assay [3] it was 1.94%.

With `CCCCN(Cc1cc(Cl)c(OCC)c(OC)c1)c1ccc(C(O)(C(F)(F)F)C(F)(F)F)cc1`, the inhibition in assay [1] is -0.54%; in assay [2], -0.97%; in assay [3], -2.65%.

For `Cc1ccccc1CCNC(=O)c1ccc(N2CCN(c3ccncc3)CC2)nc1`, the inhibition amounted to 3.94% in assay [1], 1.96% in assay [2] and 0.46% in assay [3].

Consider `OC(CNCc1ccccc1OCc1ccccc1)c1cccc(I)c1` (stereo unspecified), for which the inhibition in assay [1] amounted to 3.99%; in assay [2], 5.42%; in assay [3], 0.61%.

As to `COc1cccc(C2CCN(CCN3CCC(NC(=O)c4ccc(-c5ccc(Cl)cc5)cc4)CC3)CC2)c1`, the inhibition in assay [1] is -0.82%; in assay [2], 0.69%; in assay [3] it was 1.81%.

For `COc1ccc(NC(=O)c2ccc3cc4ccccc4cc3c2)cc1N1CCN(C)CC1`, the inhibition was 0.49% in assay [1], -0.55% in assay [2] and 0.74% in assay [3].

For `O=C1NC(=S)N/C1=C/C=C/c1ccc([N+](=O)[O-])o1`, the figures for the inhibition in assay [1], in assay [2] and in assay [3] were 27.9%, 30.9% and 5.12%, respectively.

Consider `O=C(Cc1ccccc1)NC(c1ccco1)c1cc(Cl)c2cccnc2c1O` (stereo unspecified), for which the inhibition in assay [1] was -0.34%; in assay [2], -0.27%; in assay [3], -0.18%.

In the case of `CN(C)CCOc1cc(NC(=O)Nc2cccc3c(-c4ccncc4)cccc23)ccc1I`, the inhibition turned out to be 4.55% in assay [1], 3.67% in assay [2] and 4.12% in assay [3].

`O=c1[nH]c2ccc(Nc3nccc(NCCc4ccccc4)n3)cc2[nH]1`: the inhibition in assay [1] came to 1.91%; in assay [2], 4.94%; in assay [3], 5.12%.

Take `COc1cc2nc(N3CCC(CNC(=O)c4ccc(-c5ccccc5)cc4)CC3)nc(N)c2cc1OC`: the inhibition in assay [1] worked out at 1.43%; in assay [2], 1.28%; in assay [3], 0.24%.

For `CCCCCCn1c(Sc2ccc(C#N)c([N+](=O)[O-])c2)nnc1-c1cccc(Cl)c1`, the inhibition in assay [1] turned out to be 3.22%; in assay [2], 9.17%; in assay [3] it was 0.88%.

In the case of `FC(F)(F)CNc1nc(Nc2ccc3ncccc3c2)nc2[nH]ccc12`, the inhibition amounted to 21.8% in assay [1], 17.9% in assay [2] and 8.14% in assay [3].

For `Cc1ccc(CCC(C)NCC(O)c2cccc(Cl)c2)cc1` (stereo unspecified), the inhibition in assay [1] came out at 12.8%; in assay [2], 13.1%; in assay [3], 11.1%.

As to `O=C(Nc1cccc(Cl)c1)N(CCCn1ccnc1)Cc1csc(-c2ccc(CNCc3ccccc3)cc2)n1`, the inhibition in assay [1] stood at 5.54%; in assay [2] it was 3.76%; in assay [3], 4.27%.

As for `CN(Cc1ccncc1)C(Cc1ccccc1)C1CCN(Cc2ccc(O)c(Cl)c2)CC1` (stereo unspecified), the inhibition in assay [1] is 1.88%; in assay [2] it was 2.51%; in assay [3] it was -0.31%.

Consider `COc1cc2nc(N3CCC(CNC(=O)c4cccc5cc[nH]c45)CC3)nc(N)c2cc1OC`, for which the inhibition in assay [1] is 6.26%; in assay [2], 4.21%; in assay [3], 5.67%.

For the molecule `CCCC(=O)Nc1ccc(Cl)c(NC(=O)COc2cc(C)ccc2C(C)C)c1`, the inhibition in assay [1] came to 9.77%; in assay [2] it was 8.41%; in assay [3], 8.05%.

For the molecule `Cc1cccc(NC(=O)NCc2ccccc2)n1`, the results for the inhibition in assay [1], in assay [2] and in assay [3] were 1.62%, 1.46% and 2.38%, respectively.

`Cc1[nH]c(C)c([N+](=O)[O-])c(=O)c1-c1ccc(Oc2ccccc2)cc1`: the inhibition was -1.81% in assay [1], 0.5% in assay [2] and -1.98% in assay [3].

Regarding `COc1cc(F)c2ncc(Cl)c([C@@H](O)CN3CCC(NCc4ccc5c(n4)NC(=O)CO5)CC3)c2c1`, the inhibition was determined as 6.57% in assay [1], 3.3% in assay [2] and 2.71% in assay [3].
